High-throughput results: PubChem, National Center for Advancing Translational Sciences (NCATS)
The list is not random: actives were taken first. Their share in the collection is about 8%.
HT1080 IDH1KD tx = toxicity to HT-1080 IDH1 knockdown cells (counter line). AID 686971. HT-1080 IDH1 knockdown viability, ATP luminescence, 48 h. hit rate 2% among 360,000. Potency, µM (highest dose often 46.1 µM), hits mostly cytotoxic
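HT-1080-IDH1KD cells (IDH1 knocked down), 750/well in RPMI with 5% FBS, treated with compound 48 h at 37 degrees C. Viability by CellTiter-Glo luminescence, normalised to DMSO and no-cell wells; concentration-response curves classed.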
KB-3-1 tox = KB-3-1 parental cell cytotoxicity. Potency, µM (doses to about 46.1 µM), actives largely listed as cytotoxic. AID 1347075. KB-3-1 viability, CellTiter-Glo ATP luminescence, 72 h. hit rate 1.4% among 400,000; also: nearly all actives have a fitted effect of over 60% in size
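Cytotoxicity in the drug-sensitive parental line KB-3-1 was scored as loss of CellTiter-Glo luminescence following 72 h incubation with compound. Values come from curve fitting of normalized concentration-response data.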
MCF10A rerep = inducers of DNA re-replication in MCF 10A breast cells; Potency, µM (highest dose often 46.1 µM), actives largely listed as activators; MCF 10A DNA re-replication, Hoechst nuclear intensity, 48 h; hit rate 2.9% among 350,000; AID 624296; also: nearly all actives have a fitted effect of over 50% in size
HT1080NT lethal = kills 2HG-producing HT-1080-NT fibrosarcoma cells; HT-1080-NT fibrosarcoma viability, CellTiter-Glo ATP luminescence, 48 h; Potency, µM (series often up to 46.1 µM), actives largely listed as cytotoxic; hit rate 1.6% among 360,000;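 also: NT is the 2HG producing partner of a matched IDH1 knockdown line; nearly all actives have a fitted effect of over 55% in size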
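Read-out is CellTiter-Glo luminescence after 10 minutes at room temperature, following 48 hours' compound treatment of HT-1080-NT cells (750 cells/well, RPMI, 5% FBS, 37 degrees C).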
SW480 rerep = DNA re-replication induction in SW480 cells. SW480 DNA re-replication, Hoechst DNA content imaging, 48 h. Potency, µM (titrated, usually from 46.1 µM), hits mostly activators. hit rate 1.8% among 340,000; also: nearly all actives have a fitted effect of over 55% in size
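Image-based read-out: total Hoechst fluorescence of nuclei (405 nm excitation, 500-530 nm emission), with hits raising the fraction of high-intensity nuclei. SW480 colon cells incubated 48 hr with compounds at 37 C.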
KB-V1 cytotox = kills drug-selected multidrug resistant KB-V1 cells; KB-V1 MDR cells viability, CellTiter-Glo, 72 h; Potency, µM (highest dose often 46.1 µM), usual class: cytotoxic; hit rate 3.4% among 400,000; AID 1347076; also: nearly all actives have a fitted effect of over 60% in size
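Cytotoxicity via CellTiter-Glo luminescence after 72 h compound exposure at 37 degrees C. Cells: drug-selected KB-V1 line, DMEM phenol-red free plus 10% FBS. Compounds tested at multiple concentrations; normalized data fitted to concentration-effect curves.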
Of the large screens only hits and unclear results are named; the others gave an inactive call; ! = repeats disagree. Calls follow the shape of the dose curve; as a rule, active = well fitted curve in the direction sought with a large enough effect; inconclusive = small, poorly fitted or top-dose-only effect, or another doubt; inactive = no such curve, though single readings can be large; an effect the other way counts as inactive or inconclusive.

CCOC(=O)c1cc(S(=O)(=O)NCc2ccc(Cl)cc2)[nH]n1	none (no result: HT1080 IDH1KD tx, MCF10A rerep, HT1080NT lethal, SW480 rerep)
COc1cc(/C=C2\C(=O)N(c3ccccc3)N=C2C)ccc1Oc1ccc([N+](=O)[O-])cc1[N+](=O)[O-]	HT1080 IDH1KD tx inconclusive, MCF10A rerep 9.2µM
COc1ccccc1/C=C/C(=O)c1c2c(c(C)[nH]c1=O)CCCC2	HT1080 IDH1KD tx inconclusive, MCF10A rerep inconclusive, HT1080NT lethal 4.5µM, SW480 rerep inconclusive, KB-V1 cytotox inconclusive
CCCn1c(SCC(=O)c2cc(C)n(-c3ccc4c(c3)OCO4)c2C)n[nH]c1=O	KB-3-1 tox 12µM, KB-V1 cytotox 2.9µM
CC1(C)CC(=O)C(C2C3=C(CC(C)(C)CC3=O)Oc3ccccc32)C(=O)C1 (stereo not drawn)	none
O=S(=O)(c1ccc(F)cc1)N1CCN(c2nc(-c3ccccc3)nc3ccccc23)CC1	KB-3-1 tox inconclusive (no result: HT1080 IDH1KD tx, MCF10A rerep, HT1080NT lethal, SW480 rerep)
COc1ccccc1NC(=O)C1CCCN(C(=O)NCc2ccccc2)C1 (stereo not drawn)	none
Nc1cc(=O)nc(SCC(=O)Nc2ccc(F)cc2)n1-c1ccc(Cl)cc1	none (no result: HT1080 IDH1KD tx, MCF10A rerep, HT1080NT lethal, SW480 rerep)
CCc1cccc(C)c1NC(=O)c1cc(S(=O)(=O)N2CCCCCC2)cn1C	none (no result: HT1080 IDH1KD tx, MCF10A rerep, HT1080NT lethal, SW480 rerep)
O=C(Nc1ccc(N2CCN(C(=O)c3cccs3)CC2)cc1)c1ccccc1F	KB-3-1 tox inconclusive, MCF10A rerep inconclusive, SW480 rerep inconclusive, KB-V1 cytotox 7.31µM
O=c1c2ccccc2n2c(-c3ccc(Cl)cc3)nnc2n1CCc1ccccc1	none (no result: HT1080 IDH1KD tx, MCF10A rerep, HT1080NT lethal, SW480 rerep)
O=C(NCc1ccccc1F)C1CCN(c2nn3cc(-c4ccc(F)cc4)nc3s2)CC1	none (no result: HT1080 IDH1KD tx, MCF10A rerep, HT1080NT lethal, SW480 rerep)
Cc1cc(=O)n2c3ccccc3n(CC(O)CN3CCC(C)CC3)c2c1C#N (stereo not drawn)	SW480 rerep 1.3µM
CC(C)c1ccc(C2N3CC4(C)CN2CC(c2ccccc2)(C3)C4=O)cc1 (stereo not drawn)	none (no result: HT1080 IDH1KD tx, MCF10A rerep, HT1080NT lethal, SW480 rerep)
O=c1oc2ccccc2c(O)c1Cc1cc(Cl)c2cccnc2c1O	KB-3-1 tox 16.4µM, MCF10A rerep 5.8µM, SW480 rerep inconclusive, KB-V1 cytotox inconclusive
COc1ccc(NC(=O)C2CCCCN2S(=O)(=O)c2ccc(F)cc2)cc1 (stereo not drawn)	HT1080 IDH1KD tx inconclusive
Cc1ccc(S(=O)(=O)Nc2cccc3ncccc23)cc1	KB-V1 cytotox inconclusive
CC(C)(C)C(=O)Cn1ncc(N2CCCC2)c(Br)c1=O	none
c1ccc2c(c1)[nH]c1ccccc12	none
CCN(CC)S(=O)(=O)c1ccc(Oc2ccc(S(=O)(=O)N(CC)CC)cc2)cc1	KB-3-1 tox inconclusive, HT1080NT lethal inconclusive, KB-V1 cytotox 2.3µM
CC(C)N(C(=O)[C@H]1C[C@H](CC(=O)NCCCN(C)C)C(=O)N2CCc3c([nH]c4cc(-c5ccco5)ccc34)[C@]12C)C(C)C	HT1080 IDH1KD tx inconclusive, MCF10A rerep inconclusive, HT1080NT lethal inconclusive, SW480 rerep inconclusive
CCn1c(C(=O)NCc2ccccc2)cc2sc(Cl)cc21	none (no result: HT1080 IDH1KD tx, MCF10A rerep, HT1080NT lethal, SW480 rerep)
CCn1c(=O)c2c(nc(SCc3ccccn3)n2C)n(C)c1=O	KB-3-1 tox inconclusive, KB-V1 cytotox 15µM
Cc1c(/C=N/NC(=O)c2cccs2)c2ccccc2n1Cc1ccccc1Cl	KB-3-1 tox inconclusive, MCF10A rerep 16µM, SW480 rerep 15µM, KB-V1 cytotox inconclusive
Cc1cc(C(=O)CSc2nncs2)c(C)n1-c1ccc2c(c1)OCO2	HT1080NT lethal inconclusive, KB-V1 cytotox 16µM
Oc1cc(NCc2cccnc2)ccc1-c1nc2ccccc2o1	HT1080 IDH1KD tx inconclusive, KB-3-1 tox inconclusive, MCF10A rerep 21µM, SW480 rerep inconclusive, KB-V1 cytotox inconclusive
O=C(Nn1c(C2CCCCC2)nc2ccccc2c1=O)c1ccc(Cl)c([N+](=O)[O-])c1	HT1080 IDH1KD tx inconclusive, MCF10A rerep 7.3µM, HT1080NT lethal inconclusive
CC(=O)Nc1ccc(C(=O)CSc2cc(C)c3cccc(C)c3n2)cc1	KB-3-1 tox inconclusive, MCF10A rerep inconclusive, SW480 rerep inconclusive, KB-V1 cytotox 13µM
Cc1ccc(CCNC(=O)Cn2c(-c3cccs3)cc3ccccc32)cc1	none (no result: HT1080 IDH1KD tx, MCF10A rerep, HT1080NT lethal, SW480 rerep)
CC(=O)C1=C(S(=O)(=O)c2ccc(C)cc2)CS(=O)(=O)C1	HT1080 IDH1KD tx inconclusive, KB-3-1 tox inconclusive, MCF10A rerep 15µM, HT1080NT lethal inconclusive, SW480 rerep 15µM
COc1ccc(CCNC(=O)CSc2cc(=O)n(C)c3ccccc23)cc1OC	none (no result: HT1080 IDH1KD tx, MCF10A rerep, HT1080NT lethal, SW480 rerep)
